The record followed here is PubChem BioAssay (NCI).

About 83,000 compounds went through this panel and 20% of them were active in at least one assay; those are over-represented in the sample as a whole.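 Each cell line was grown in a 96-well plate and treated with one concentration of compound for 48 hours. Values below 10 were considered active.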 Values without a mark were called inactive. Activity calls are given as the source filed them.

Holding throughout (assay): NCI-60 one-dose screen, 48 h (100 = growth as untreated, 0 = no growth, -100 = all killed)
Holding throughout (conditions): 10 µM unless noted

For assay [1], the system named is SK-MEL-2 melanoma.
Assay [2] concerns EKVX NSCLC.
The subject of assay [3] is SN12C renal.
For assay [4], the system named is UO-31 renal.
For assay [5], the system named is TK-10 renal.
Assay [6] deals with ACHN renal.
Assay [7] concerns A498 renal.
Assay [8] has as its system MOLT-4 leukemia.
In assay [9] the test system is CAKI-1 renal.
Assay [10] relates to CCRF-CEM leukemia.

Take `NC1=NC(c2ccccc2OS(=O)(=O)c2ccc(Br)cc2)n2c(nc3ccccc32)N1` (configuration not stated): the growth in assay [1] is 101%; in assay [2], 99.1%; in assay [3], 87.7%; in [4] it was 73.5%; in [5], 99%; in assay [6], 94.5%. Moreover, the growth was 101% in [7] and 79.3% in assay [8].
For the compound `O=c1[nH]c(=S)c2c(n1CCCO)CCC2`, the growth in [1] is 99.8%; in assay [2] it was 91.2%; in assay [3] it was 99.7%; in [4] it was 89.9%; in assay [5], 102%; in [6], 103%. Also, the values for the growth in assay [9], in [10] and in assay [8] were 93.2%, 103% and 104%, respectively.
Consider `COc1cc(-c2nc3ccccc3o2)cc(CN2CCN(c3ccccc3)CC2)c1O`, for which the growth was 75% in assay [1]; 71.8% in assay [2]; 66.2% in assay [3]; 43.8% in [4]; 117% in [5]; 73.6% in assay [6]. The values for the growth in assay [7] and in [8] were 77.6% and 92.5%, respectively.
Regarding `CCCCC/C=C\C/C=C/CCCCCCCCNC(=O)Nc1ccc([N+](=O)[O-])cc1`, the growth in [1] is 119%; in [2] it was 79.1%; in assay [3], 83.2%; in assay [4], 60.5%; in [5], 82.5%; in assay [9], 56.2%. In addition, the growth in assay [7] was 83.7%; in assay [10], 31.4%; in assay [8], 43.2%.
For `O=C(NC1CC1)c1cc2n(n1)CC(c1ccccc1)N2` (configuration not stated), the growth in [1] is 99.9%; in [2] it was 83.7%; in [3], 102%; in assay [4] it was 95.8%; in assay [5], 102%; in assay [6], 106%. Also, the growth is 108% in assay [10] and 109% in assay [8].
Take `CCN1C(=O)C2(Nc3ccccc3S2)c2cc(C)ccc21` (configuration not stated): the growth is 111% in [1]; 103% in [2]; 97.7% in assay [3]; 79.3% in [4]; 107% in assay [5]; 99% in assay [9]. The growth in assay [7] is 138%; in [10], 9.42% (active); in assay [8] it was 100%.
`O=S(=O)(Nc1ccc(Cl)c(Cl)c1)c1ccc(-c2cnc(C3CC3)o2)cc1`: the growth was 37.4% in assay [1]; 33.8% in [2]; 41.2% in assay [3]; 44% in assay [4]; 51.3% in assay [5]; 45.1% in assay [6]. Moreover, the results for the growth in assay [9], in [10] and in [8] were 35.9%, 18.9% and 32.4%, respectively.
`O=C1c2c(c3c4cc(Br)ccc4[nH]c3c3ccc4ccccc4c23)C(=O)N1O`: the growth is 106% in assay [1]; 87.3% in assay [2]; 92.2% in [3]; 101% in assay [4]; 117% in assay [5]; 73.3% in assay [6]. Besides, the figures for the growth in assay [9], in assay [10] and in assay [8] were 69.6%, 54.1% and 68.5%, respectively.
Regarding `O=C(O)c1ccccc1Oc1cc(-c2ccco2)nc(OCCBr)n1`, the growth in [1] is 111%; in [2], 94.5%; in assay [3], 94.7%; in [4] it was 86.6%; in [5] it was 103%; in assay [9], 90.7%. Further, the growth is 99.3% in assay [7], 87.1% in assay [10] and 98.5% in assay [8].
For `N#Cc1c(-c2cccc(F)c2)cc(-c2ccc(Br)s2)[nH]c1=O`, the growth in [1] was 60%; in assay [2] it was 89.3%; in assay [3], 92.4%; in assay [4], 74.1%; in assay [5], 108%; in [6], 91.9%. For the same compound, the growth in assay [9] was 49.8%; in assay [10] it was 90.7%; in [8] it was 82.6%.
Regarding `O=C(NCc1ccc(F)cc1)C1CN(c2ccc(Cl)cc2)N(c2ccc(Cl)cc2)C1=O` (configuration not stated), the growth in assay [1] is 64.6%; in [2], 74.8%; in assay [3] it was 83%; in [4], 51%; in [5], 100%; in assay [6] it was 75.6%. Moreover, the results for the growth in assay [7], in [10] and in [8] were 39.8%, 61.8% and 37.1%, respectively.
Take `COc1cccc2c(=O)c3c(sc12)c(NCCN(C)C)nc1ccccc13`: the growth in assay [1] is 49.1%; in assay [2], 26.2%; in assay [3] it was 34.9%; in assay [4], 12.2%; in assay [5], 47.2%; in assay [9] it was 26.2%. Also, the growth was -15.7% (active) in assay [7], 20.9% in [10] and -14.6% (active) in [8].
With `O=c1oc2ccccc2cc1-c1csc(N=Nc2c(O)[nH]c3ccc(Br)cc23)n1`, the growth in [1] was 107%; in assay [2], 95.8%; in assay [3] it was 98.7%; in [4] it was 86.3%; in assay [5], 111%; in [6] it was 97.9%. The growth in [9] is 93.4%; in assay [10] it was 97.2%; in assay [8], 120%.
For `CC1=C(C/C=C(\C)CCC[C@H](C)CCC[C@H](C)CCCC(C)C)C(=O)c2ccccc2C1=O`, the growth in assay [1] was 114%; in assay [2], 114%; in assay [3], 99.7%; in assay [4], 71.7%; in assay [5], 95.6%; in assay [9], 103%. For the same compound, the growth in assay [7] is 101%; in assay [10], 102%; in [8], 101%.
Regarding `COc1ccc(NS(=O)(=O)c2ccc(-c3cnc(C4CC4)o3)cc2)cc1`, the growth in assay [1] is 46.6%; in assay [2], 69.9%; in [3] it was 81.5%; in assay [4] it was 69.8%; in [5] it was 79.8%; in assay [6], 80.6%. Further, the growth is 48.3% in [9], 76.2% in assay [10] and 48.6% in [8].
On to `Cc1cccc2c(=O)c3c(sc12)c(NCCNCCO)nc1ccccc13`, for which the growth in assay [1] is 79.3%; in assay [2], 41.6%; in assay [3], 33.4%; in assay [4], 29.6%; in assay [5], 34.9%; in [6], -19.2% (active). Further, the growth in [9] is 22.1%; in [10] it was 13.7%; in assay [8], -31.1% (active).
`COC(=O)c1c2c(c(C)[n+]([O-])c1C)C(=O)C=C(NCc1ccc(F)cc1)C2=O`: the growth in [1] is -31.3% (active); in [2], -57% (active); in assay [3] it was -88.8% (active); in [4] it was -21% (active); in assay [5] it was 13.6%; in [6] it was -45.2% (active). Moreover, the growth in [9] was -0.887% (active); in assay [10], 4.77% (active); in assay [8], -35.2% (active).
For `NC(=O)c1cccc(-n2ccc3cc(NC(=O)Nc4ccc(Cl)c(Cl)c4)ccc32)n1`, the growth is 88.3% in assay [1]; 68.3% in assay [2]; 86.8% in [3]; 95.5% in assay [4]; 80.7% in assay [5]; 74.5% in assay [6]. For the same compound, the growth in [9] was 57.6%; in [10], 59.2%; in assay [8], 50.7%.
For `COc1ccc(-c2nc3sc(C)cn3c2/C=C/C(=O)c2cc(OC)c(OC)c(OC)c2)cc1`, the growth is 63% in [1]; 34% in assay [2]; 59.5% in [3]; 31.6% in assay [4]; 96.9% in assay [5]; 76.7% in assay [9]. Besides, the growth was 52.5% in assay [7], 37.4% in assay [10] and 12.2% in assay [8].
For `CN(C)C(=S)SCN1C(=O)c2ccc([N+](=O)[O-])cc2S1(=O)=O`, the growth in assay [1] was 112%; in assay [2], 93.7%; in [3], 93.1%; in assay [4] it was 83.1%; in assay [5] it was 108%; in assay [9], 96%. In addition, the growth in assay [7] is 92.6%; in [10], 50.6%; in assay [8] it was 91.6%.
For `O=C(Nc1ccccc1)Oc1cccc2cccnc12`, the growth in assay [1] is 93.9%; in assay [2] it was 82.2%; in assay [3], 94.9%; in assay [4], 68.1%; in [5], 104%; in assay [6] it was 84.7%. For the same compound, the growth in assay [7] was 119%; in [10] it was 7.23% (active); in assay [8], 55.3%.
`CCCCCCCCCCCCCCn1c2ccccc2c2c3c(c4c5cc(OC)ccc5oc4c21)C(=O)NC3=O`: the growth is 113% in assay [1]; 105% in assay [2]; 101% in [3]; 88.5% in assay [4]; 109% in assay [5]; 103% in [6]. In addition, the growth in assay [9] was 93.2%; in assay [10], 103%; in [8] it was 123%.
Turning to `COc1ccc(C(=O)COc2cccc(/C=C3\CSc4ccc(C)cc4C3=O)c2)cc1`, the growth in assay [1] is 79.5%; in [2], 106%; in assay [3] it was 91.7%; in assay [4], 78.5%; in [5], 101%; in [9], 91.6%. For the same compound, the values for the growth in assay [7], in [10] and in [8] were 112%, -9.38% (active) and -7.35% (active), respectively.
Consider `COc1cc(/C=N/NC(=O)c2cnn3c2NC(c2ccccc2)C3)ccc1OC1CCCC1` (configuration not stated), for which the growth is 18.6% in [1]; 44.9% in assay [2]; 46.1% in [3]; 33.1% in [4]; 60.2% in [5]; 35.6% in [6]. Also, the figures for the growth in [9], in assay [10] and in [8] were 32.2%, 24.3% and 41.6%, respectively.
In the case of `CCCN1CCN(c2ccc3nc(-c4ccc5nc(-c6ccc(C(F)(F)F)cc6)[nH]c5c4)[nH]c3c2)CC1`, the growth in assay [1] was 7.45% (active); in assay [2] it was -34.3% (active); in [3], -69.2% (active); in assay [4], 79.7%; in assay [5] it was -13% (active); in assay [6], -99.9% (active). Moreover, the growth in assay [9] was 59%; in [10] it was -21.1% (active); in assay [8], -38.6% (active).
Take `CN1CCN(CCCn2c3c(sc4ncccc43)c(=O)n3nnc(-c4ccccc4)c23)CC1`: the growth is 99.3% in assay [1]; 97.2% in [2]; 75.2% in assay [3]; -90.8% (active) in [4]; -73.3% (active) in assay [5]; 97.7% in assay [9]. Further, the results for the growth in assay [7], in assay [10] and in [8] were 150%, -20.6% (active) and -35% (active), respectively.
On to `COC(=O)c1c2c(c(C)[n+]([O-])c1C)C(=O)C=C(NCc1ccc(F)c(Cl)c1)C2=O`, for which the growth is -42.8% (active) in assay [1]; -63.3% (active) in [2]; -85.7% (active) in [3]; -49.5% (active) in assay [4]; 21.2% in assay [5]; -38.4% (active) in [6]. Besides, the growth in assay [9] is -16.1% (active); in assay [10] it was -2.7% (active); in [8], -35.6% (active).
With `CC(C)NCC(O)COc1ccc(CCOCC2CC2)cc1` (configuration not stated), the growth in assay [1] is 109%; in assay [2], 98.4%; in assay [3], 96.9%; in [4] it was 76.9%; in assay [5], 111%; in assay [6] it was 109%. Also, the growth in assay [7] was 90.7%; in [10] it was 93.8%; in assay [8], 88.3%.
`COc1ccc(/C=N\N2CCOCC2)cc1OC1CCCC1`: the growth was 106% in assay [1]; 89.4% in [2]; 101% in assay [3]; 82% in assay [4]; 101% in [5]; 104% in assay [6]. For the same compound, the growth was 94.1% in assay [9], 106% in assay [10] and 122% in assay [8].
For `COc1ccc(-c2[nH]ncc2Nc2cc(OC)c(OC)c(OC)c2)cc1`, the growth is 66.4% in assay [1]; 49.4% in assay [2]; 45.4% in assay [3]; 46.8% in assay [4]; 62% in assay [5]; 55.7% in [6]. Besides, the growth was 48.7% in assay [7], 39.9% in [10] and 72.6% in [8].
